target: NCR3; assay: pooled miR-30 sensor sort-seq; sequence = guide strand; conditions: shRNA
Further: reference of the scale not given here.

In order of falling sensor-assay potency score (higher = more potent):
1. TAGCTGAGGATGTTCTTTCTCC  -0.477
2. TTTGCCCTGGTAATAGACGGTG  -0.728
3. AAGCTGACAGCATAGAATCCAG  -0.853
4. TCTCGGAACCACGTGACGGAGC  -0.976
5. TCTTTCTCCACCACCAGCCGAG  -1.09
6. TGGAACCACCTCATCTCGGAAC  -1.16
7. ACTCTGCACACGTAGATGCTGG  -1.18
8. TCCAGGTCAGACATTTGCCCTG  -1.34
9. TATTGGGTGAATGACAGTGTTC  -1.59
10. TTCCAGGTCAGACATTTGCCCT  -1.63
11. TTCTTTCTCCACCACCAGCCGA  -1.65
12. ATGTTCTTTCTCCACCACCAGC  -2.11

target: NCSTN; assay: as above; conditions: shRNA

In order of rising sensor-assay potency score (higher = more potent):
1. TAGCATGCTCCACACATTGTAA  -1.37
2. AAGACAAACATGACATTGCGGG  -0.588
3. TATATCTTCCTCTCCACTGAGT  -0.425
4. TTAAACAGGAGCAAGAAGCTTC  -0.218
5. TCGAGCTCGAAGAAATCGCTGC  0.0428
6. TCAGCCTGAACTGTGTCGCTGA  0.319
7. TTCCACTGTATTTCTCTGCAGT  0.342
8. TACTGTACAACATAAGTGGTGT  0.405

— the OligoGym collection
